Columns and labels:
Assay in all cases: log2 ratio of Biotin-Ahx-Ub-VS probe labelling (compound/DMSO); higher = less target engagement, active = hit call of the paper (q ≤ 0.05, log2 ratio ≤ -1)
Conditions in all cases: treatment time: 3 h
[1] = compound: ClCC(=O)NC1CCCc2ccccc12
How it was run: (§1)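 In triplicate, 495 µg portions of HEK293T lysate in Tris/CHAPS/IGEPAL buffer with protease inhibitors received compound across a concentration series or vehicle for 3 h, followed by 1 h with 0.5 µM final Biotin-Ahx-Ub-VS. After NeutrAvidin enrichment and LysC/trypsin digestion, the labelled deubiquitinases were measured by diaPASEF LC-MS/MS and quantified label-free in Spectronaut with global-median normalisation. Each value is an average compound-to-vehicle ratio from an unpaired t-test, expressed as log2 and restricted to proteins having two or more unique peptides.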

[2] = compound: ClCC(=O)N[C@@H]1CCCc2ccccc12
How it was run: as §1

[3] = compound: ClCC(=O)N[C@H]1CCCc2ccccc12
How it was run: as §1

[4] = compound: CCC1N(CCc2sccc12)C(=O)CCl
How it was run: (§2)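 HEK293T lysate (495 µg per sample, in Tris/CHAPS/IGEPAL buffer with protease inhibitors) was exposed in triplicate to compound at 50 or 200 µM, or to DMSO, for 3 h, then to Biotin-Ahx-Ub-VS (0.5 µM final) for 1 h. The labelled DUBs were enriched on NeutrAvidin, digested with LysC and trypsin, and analysed by diaPASEF LC-MS/MS. Average base-two log ratios of compound over DMSO came from median-normalised label-free quantities by unpaired t-test. Only proteins with at least 2 unique peptides were used.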

[5] = compound: CN1c2ccccc2C(CS1(=O)=O)NC(=O)CCl
How it was run: as §2

[6] = compound: Cl.ClCC(=O)N1CCc2ncncc2C1
How it was run: as §2

[7] = compound: Cl.Cn1ncc2C(CCCc12)NC(=O)CCl
How it was run: as §2

[8] = compound: ClCC(=O)NC1CCOc2ccccc12
How it was run: as §2

[9] = compound: CCC1N(CCc2cc(OC)c(Cl)cc12)C(=O)CCl
How it was run: as §2

[10] = compound: CCCC1N(CCc2cc(OC)c(OC)cc12)C(=O)CCl
How it was run: as §2

Measured: log2 ratio of Biotin-Ahx-Ub-VS probe labelling

USP20 (UniProt Q9Y2K6)
UniProt Q9Y2K6, sequence (Q9Y2K6 whole entry): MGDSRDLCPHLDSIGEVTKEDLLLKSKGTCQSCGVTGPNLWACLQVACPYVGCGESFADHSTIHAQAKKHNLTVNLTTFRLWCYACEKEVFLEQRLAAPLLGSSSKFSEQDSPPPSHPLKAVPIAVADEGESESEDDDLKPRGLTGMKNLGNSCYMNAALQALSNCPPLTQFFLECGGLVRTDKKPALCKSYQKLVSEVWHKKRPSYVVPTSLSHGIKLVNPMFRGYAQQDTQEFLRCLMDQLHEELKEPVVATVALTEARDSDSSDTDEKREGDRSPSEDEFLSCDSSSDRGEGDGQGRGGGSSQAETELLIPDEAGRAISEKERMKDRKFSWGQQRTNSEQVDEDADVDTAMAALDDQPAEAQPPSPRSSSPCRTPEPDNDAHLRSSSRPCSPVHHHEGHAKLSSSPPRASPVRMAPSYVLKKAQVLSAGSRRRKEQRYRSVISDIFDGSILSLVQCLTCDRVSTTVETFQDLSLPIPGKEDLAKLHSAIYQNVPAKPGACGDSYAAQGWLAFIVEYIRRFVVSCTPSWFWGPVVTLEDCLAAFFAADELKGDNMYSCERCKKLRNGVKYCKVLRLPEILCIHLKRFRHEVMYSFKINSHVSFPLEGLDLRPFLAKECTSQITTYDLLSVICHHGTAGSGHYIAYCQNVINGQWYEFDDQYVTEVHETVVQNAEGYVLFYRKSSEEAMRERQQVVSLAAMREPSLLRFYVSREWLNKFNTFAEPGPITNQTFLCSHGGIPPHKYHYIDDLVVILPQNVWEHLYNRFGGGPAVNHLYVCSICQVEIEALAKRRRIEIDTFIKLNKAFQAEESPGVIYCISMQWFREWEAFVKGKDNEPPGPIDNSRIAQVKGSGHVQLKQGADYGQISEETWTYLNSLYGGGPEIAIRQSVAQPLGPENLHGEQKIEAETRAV
inactive: [1]; compound concentration: 0.78uM -0.154 | [1]; compound concentration: 1.56uM -0.0255 | [1]; compound concentration: 3.13uM -0.00841 | [1]; compound concentration: 6.25uM -0.000882 | [1]; compound concentration: 12.5uM -0.0255 | [1]; compound concentration: 25uM 0.0283 | [1]; compound concentration: 50uM 0.0248 | [1]; compound concentration: 100uM -0.235 | [1]; compound concentration: 200uM -0.41 | [2]; compound concentration: 0.78uM -0.0803 | [2]; compound concentration: 1.56uM 0.0532 | [2]; compound concentration: 3.13uM -0.0362 | [2]; compound concentration: 6.25uM -0.00476 | [2]; compound concentration: 12.5uM -0.141 | [2]; compound concentration: 25uM -0.125 | [2]; compound concentration: 50uM -0.102 | [2]; compound concentration: 100uM -0.0854 | [2]; compound concentration: 200uM -0.279 | [3]; compound concentration: 0.78uM -0.0632 | [3]; compound concentration: 1.56uM 0.0904 | [3]; compound concentration: 3.13uM -0.0898 | [3]; compound concentration: 6.25uM 0.0566 | [3]; compound concentration: 12.5uM 0.0631 | [3]; compound concentration: 25uM -0.0313 | [3]; compound concentration: 50uM 0.0027 | [3]; compound concentration: 100uM -0.13 | [3]; compound concentration: 200uM -0.329

UniProt Q70EL2
UniProt Q70EL2, sequence (Q70EL2 whole entry): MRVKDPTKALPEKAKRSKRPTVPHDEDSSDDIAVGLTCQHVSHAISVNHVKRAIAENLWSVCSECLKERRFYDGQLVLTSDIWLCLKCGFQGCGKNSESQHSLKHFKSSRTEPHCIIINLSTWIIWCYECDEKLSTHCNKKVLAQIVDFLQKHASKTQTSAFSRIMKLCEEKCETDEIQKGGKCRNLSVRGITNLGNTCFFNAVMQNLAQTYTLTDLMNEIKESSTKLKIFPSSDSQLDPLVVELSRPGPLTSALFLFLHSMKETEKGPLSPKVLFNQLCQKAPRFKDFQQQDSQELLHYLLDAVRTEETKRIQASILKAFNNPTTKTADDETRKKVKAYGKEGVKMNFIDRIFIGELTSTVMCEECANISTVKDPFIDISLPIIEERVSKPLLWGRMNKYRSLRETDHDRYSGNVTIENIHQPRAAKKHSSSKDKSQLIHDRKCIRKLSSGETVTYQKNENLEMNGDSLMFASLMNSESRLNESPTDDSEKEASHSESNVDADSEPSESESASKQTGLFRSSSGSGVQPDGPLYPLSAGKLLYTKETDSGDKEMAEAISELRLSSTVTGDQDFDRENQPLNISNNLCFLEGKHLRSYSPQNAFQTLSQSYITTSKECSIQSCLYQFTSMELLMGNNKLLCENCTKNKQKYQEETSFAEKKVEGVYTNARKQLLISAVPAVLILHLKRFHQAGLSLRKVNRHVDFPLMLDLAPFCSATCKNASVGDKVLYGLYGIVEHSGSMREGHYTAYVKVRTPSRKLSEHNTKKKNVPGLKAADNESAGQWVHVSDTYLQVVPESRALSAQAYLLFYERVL
inactive: [4]; compound concentration: 50uM -0.13 | [4]; compound concentration: 200uM -0.934 | [5]; compound concentration: 50uM -0.103 | [5]; compound concentration: 200uM -0.476 | [6]; compound concentration: 50uM 0.274 | [6]; compound concentration: 200uM -0.808 | [7]; compound concentration: 50uM 0.181 | [7]; compound concentration: 200uM -0.179 | [8]; compound concentration: 50uM 0.189 | [8]; compound concentration: 200uM -0.754 | [9]; compound concentration: 50uM -0.48 | [9]; compound concentration: 200uM -0.823 | [10]; compound concentration: 50uM -0.354 | [10]; compound concentration: 200uM -0.47

USP42 (UniProt Q9H9J4)
UniProt Q9H9J4, sequence (Q9H9J4 whole entry): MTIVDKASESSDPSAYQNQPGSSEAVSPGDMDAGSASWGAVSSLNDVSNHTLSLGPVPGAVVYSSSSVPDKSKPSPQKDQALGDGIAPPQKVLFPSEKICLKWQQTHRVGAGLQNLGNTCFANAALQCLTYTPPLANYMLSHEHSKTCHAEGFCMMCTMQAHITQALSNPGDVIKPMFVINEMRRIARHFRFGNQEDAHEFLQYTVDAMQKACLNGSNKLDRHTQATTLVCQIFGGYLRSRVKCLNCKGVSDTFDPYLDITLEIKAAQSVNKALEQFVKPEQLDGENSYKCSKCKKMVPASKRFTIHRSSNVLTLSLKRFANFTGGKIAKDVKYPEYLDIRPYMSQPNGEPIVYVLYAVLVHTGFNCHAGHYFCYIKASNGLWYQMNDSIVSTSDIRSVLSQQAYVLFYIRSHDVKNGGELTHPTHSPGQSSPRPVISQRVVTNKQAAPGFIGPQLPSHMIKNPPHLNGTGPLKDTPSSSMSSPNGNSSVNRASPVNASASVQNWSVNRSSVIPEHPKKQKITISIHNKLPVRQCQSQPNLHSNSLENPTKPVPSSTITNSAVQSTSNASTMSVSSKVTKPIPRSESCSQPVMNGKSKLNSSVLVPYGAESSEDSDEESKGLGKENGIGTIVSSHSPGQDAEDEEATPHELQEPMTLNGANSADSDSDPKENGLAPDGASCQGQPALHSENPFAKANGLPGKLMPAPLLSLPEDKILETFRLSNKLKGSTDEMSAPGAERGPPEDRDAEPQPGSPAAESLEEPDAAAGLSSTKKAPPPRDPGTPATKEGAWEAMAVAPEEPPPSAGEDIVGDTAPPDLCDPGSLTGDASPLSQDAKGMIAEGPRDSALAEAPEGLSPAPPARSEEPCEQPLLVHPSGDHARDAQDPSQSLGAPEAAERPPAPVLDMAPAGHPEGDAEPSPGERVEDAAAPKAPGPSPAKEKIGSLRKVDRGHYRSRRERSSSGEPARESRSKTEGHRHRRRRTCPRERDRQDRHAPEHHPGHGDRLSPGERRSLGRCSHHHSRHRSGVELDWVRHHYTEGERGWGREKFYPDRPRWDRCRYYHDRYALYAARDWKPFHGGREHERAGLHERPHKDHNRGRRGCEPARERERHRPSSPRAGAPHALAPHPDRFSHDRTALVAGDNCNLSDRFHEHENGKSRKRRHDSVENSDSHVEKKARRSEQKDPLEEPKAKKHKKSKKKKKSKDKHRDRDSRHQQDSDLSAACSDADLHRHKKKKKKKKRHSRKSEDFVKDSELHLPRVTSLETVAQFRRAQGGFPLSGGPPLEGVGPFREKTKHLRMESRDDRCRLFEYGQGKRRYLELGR
inactive: [4]; compound concentration: 50uM 0.0875 | [4]; compound concentration: 200uM 0.424 | [5]; compound concentration: 50uM 0.125 | [5]; compound concentration: 200uM 0.131 | [6]; compound concentration: 50uM 0.0642 | [6]; compound concentration: 200uM 0.249 | [7]; compound concentration: 50uM -0.167 | [7]; compound concentration: 200uM 0.115 | [8]; compound concentration: 50uM -0.093 | [8]; compound concentration: 200uM 0.371 | [1]; compound concentration: 0.78uM -0.0166 | [1]; compound concentration: 1.56uM -0.0953 | [1]; compound concentration: 3.13uM -0.0821 | [1]; compound concentration: 6.25uM -0.0491 | [1]; compound concentration: 12.5uM -0.106 | [1]; compound concentration: 25uM -0.0142 | [1]; compound concentration: 50uM -0.0733 | [1]; compound concentration: 100uM 0.00602 | [1]; compound concentration: 200uM -0.207 | [2]; compound concentration: 0.78uM 0.0511 | [2]; compound concentration: 1.56uM 0.0688 | [2]; compound concentration: 3.13uM 0.0123 | [2]; compound concentration: 6.25uM 0.154 | [2]; compound concentration: 12.5uM -0.0261 | [2]; compound concentration: 25uM 0.0226 | [2]; compound concentration: 50uM -0.157 | [2]; compound concentration: 100uM 0.109 | [2]; compound concentration: 200uM 0.00814 | [3]; compound concentration: 0.78uM -0.186 | [3]; compound concentration: 1.56uM -0.0565 | [3]; compound concentration: 3.13uM -0.196 | [3]; compound concentration: 6.25uM -0.273 | [3]; compound concentration: 12.5uM -0.0469 | [3]; compound concentration: 25uM 0.0215 | [3]; compound concentration: 50uM -0.0548 | [3]; compound concentration: 100uM 0.132 | [3]; compound concentration: 200uM -0.0982 | [9]; compound concentration: 50uM -0.199 | [9]; compound concentration: 200uM 0.281 | [10]; compound concentration: 50uM -0.0757 | [10]; compound concentration: 200uM 0.0626
